Compound activity (PubChem)
A selection: hits, their analogues and other compounds. The true share with any hit is near 1.7%.
PTHR1 agonist = agonists of human PTHR1 parathyroid hormone receptor; AID 743266; Q03431; hit rate 0.075% among 410,000; Potency, µM (titrated, usually from 115 µM), most hits filed as activators; HEK293 GP2 PTHR1 cells, GloSensor cAMP luminescence, 1 h; further: nearly all actives have a fitted effect of over 55% in size
Target sequence (Q03431 whole entry, looked up): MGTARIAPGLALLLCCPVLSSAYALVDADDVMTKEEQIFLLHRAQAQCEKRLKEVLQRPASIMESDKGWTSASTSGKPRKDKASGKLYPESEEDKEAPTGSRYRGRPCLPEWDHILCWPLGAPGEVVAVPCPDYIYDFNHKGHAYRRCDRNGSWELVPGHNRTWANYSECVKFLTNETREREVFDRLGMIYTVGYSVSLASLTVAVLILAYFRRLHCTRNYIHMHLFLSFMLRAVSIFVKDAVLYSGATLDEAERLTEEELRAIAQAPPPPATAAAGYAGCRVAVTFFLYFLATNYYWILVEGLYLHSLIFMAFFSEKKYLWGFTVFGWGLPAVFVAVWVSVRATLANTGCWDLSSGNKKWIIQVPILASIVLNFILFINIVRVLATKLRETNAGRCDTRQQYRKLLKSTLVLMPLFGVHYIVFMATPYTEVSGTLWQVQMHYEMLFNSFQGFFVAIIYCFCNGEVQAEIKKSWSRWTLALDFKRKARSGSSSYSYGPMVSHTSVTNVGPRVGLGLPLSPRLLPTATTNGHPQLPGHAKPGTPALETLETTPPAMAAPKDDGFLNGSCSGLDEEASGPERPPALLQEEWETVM
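HEK-293-derived GP2 cells expressing PTHR1 and a GloSensor cAMP reporter, 3,000/well, plated overnight, given luciferin plus IBMX (each 0.5 mM as added) for 1 h at 37 °C, then compound for 1 h at 37 °C. Luminescence was read after 15 min at room temperature.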
GLP-1R inv ag = acts as inverse agonist at human GLP-1 receptor; HEK293 GLP-1R CRE-luciferase, luminescence, 24 h; GLP-1R form is constitutively active; P43220; AID 624417; hit rate 1.6% among 410,000; Potency, µM (top dose mostly 38.3 µM), most hits filed as inhibitors; further: nearly all actives have a fitted effect of over 55% in size
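Constitutively active GLP-1R drives a cAMP-responsive luciferase in stably transfected HEK293 cells; test compounds are added after overnight (12 h) attachment and left 24 hr, and signal loss in luminescence marks inhibition.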
GLP1R ag = GLP-1 receptor (human) agonism; P43220; HEK293 GLP-1R CRE-luciferase, luminescence, 4-6 h; cells express a hypersensitive GLP-1R form; Potency, µM (doses to about 45.6 µM), hits mostly activators; hit rate 0.007% among 380,000; AID 624172
GLP1R cytotox = cytotoxic in the GLP-1 receptor inverse agonist counter-screen | HEK293 cAMP-luciferase reporter cells, luminescence, 24 h | Potency, µM (highest dose often 38.3 µM), hits mostly inhibitors | hit rate 0.13% among 410,000 | AID 624418;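 further: loss of luciferase light is scored as toxicity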
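Cells in DMEM/10% Nu serum/1% pen-strep, 1536-well format. Pre-incubated 12 h, dosed with 23 nL compound, incubated a further 24 h. Luciferase detection, 12 min at room temp, luminescence.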
Numbers stand for hits; - = inactive; ? = inconclusive; . = no result given. The call rests on the fitted dose curve; in most records, active means well fitted curve in the direction sought with a large enough effect; inconclusive means small, poorly fitted or top-dose-only effect, or another doubt; inactive means no such curve, though single readings can be large; an effect the other way counts as inactive or inconclusive.

SMILES	PTHR1 agonist	GLP-1R inv ag	GLP1R ag	GLP1R cytotox
Cc1ccc(-c2cc(C(=O)NCc3ccccc3)c3c(-c4ccc(C)cc4)[nH]nc3n2)cc1	-	-	.	-
CCOC(=O)Cn1c(-c2ccccc2)cc(SC)c(C#N)c1=O	-	10µM	-	-
Cc1ccccc1CCNC(=O)c1ccc2c(c1)nc1n2CCC(C)C1 (stereo unspecified)	-	-	.	-
COc1cc(OC)cc(C(=O)NC2CCCN(Cc3ccc(Cl)cc3)C2)c1 (stereo unspecified)	-	11µM	-	-
COC(=O)c1c(Oc2ccc(OC)cc2)nnc(-c2ccccc2)c1-c1ccccc1	-	?	.	-
Cc1cc(N2CCN(c3ccc([N+](=O)[O-])c4cccnc34)CC2)c2ccccc2n1	-	-	-	-
COc1ccc(-c2ccc([C@H]3[C@H]4C=CC[C@@H](C)[C@@H]4C(=O)N3Cc3ccccc3)c(F)c2)cc1C	-	4.5µM	-	-
O=C(O)CCn1cc(/C=C2/NC(=S)N(c3ccccc3)C2=O)c(-c2ccccc2)n1	-	-	-	?
O=C(C[C@H]1C[C@H](C(=O)N2CCOCC2)[C@@]2(CCC3CCCC3)c3[nH]c4cc(-c5ccco5)ccc4c3CCN2C1=O)NCCC1=CCCCC1	-	10µM	-	-
CCOc1ccc(-c2cc(NC(=O)c3ccccc3)c(C(=O)OC)s2)cc1	-	-	.	-
CC(C)(C)C(=O)NNC(=O)c1cc(C(C)(C)C)nn1Cc1ccccc1	-	?	-	-
CNC(=S)N1N=C(c2ccc(C)cc2)CC1c1ccc(OC)cc1 (stereo unspecified)	-	10µM	-	-
CCOCCCNC(=O)c1ccc(Cn2c(=O)c3cccn3c3cccnc32)cc1	-	-	.	-
Cc1ccc(S(=O)(=O)Cc2ccc(C(=O)N3CCN(c4cccc(C)c4C)CC3)o2)cc1	-	5µM	-	?
c1ccc(C2CC(c3cccs3)=NN2c2ccccc2)cc1 (stereo unspecified)	-	10µM	-	-
COc1cc(C(=O)Oc2ccccc2/C=N/NC(=O)c2ccc(C)c(Cl)c2)cc(OC)c1OC	-	-	-	?
C=CCNC(=S)N/N=C/c1ccc(C)c([N+](=O)[O-])c1	-	?	-	7.9µM
CC(=O)c1ccc(N2CCN(c3ncccn3)CC2)c([N+](=O)[O-])c1	-	-	-	-
O=C1c2ccccc2NC(c2cccc([N+](=O)[O-])c2)N1O (stereo unspecified)	-	?	-	-
Oc1c(C(c2ccccc2Cl)N2CCCC2)ccc2cccnc12 (stereo unspecified)	-	3.5µM	-	-
Cc1ccc2nc(SC(C(=O)Nc3ccc(F)cc3)c3ccccc3)[nH]c2c1 (stereo unspecified)	-	5.6µM	-	?
CC(C(=O)NCc1ccccc1)n1ccc2cc(S(=O)(=O)N3CCCC3)ccc21 (stereo unspecified)	-	-	.	-
CN(C)c1cccc(C(=O)Nc2nc3ccc(S(=O)(=O)N4CCCC4)cc3s2)c1	-	?	.	?
c1ccc(C(Cc2nc(-c3ccccn3)no2)c2ccccc2)cc1	-	10µM	-	-
CC1(C(=O)OCC(=O)NC(=O)c2ccccc2)CC1(Cl)Cl (stereo unspecified)	-	-	-	-
SMILES	PTHR1 agonist	GLP-1R inv ag	GLP1R ag	GLP1R cytotox
CCCCCCCN(CC)CCCC(O)c1ccc(NS(C)(=O)=O)cc1 (stereo unspecified)	.	.	-	.
COc1ccc(NC(=O)c2cc(S(=O)(=O)N3CCCCCC3)cn2C)cc1Cl	-	-	-	-
Cc1ccc(-c2nc(-c3ccccn3)no2)cc1	-	0.89µM	-	-
CCOc1ccc(CCNC(=O)CCn2c(=O)c3cccn3c3cccnc32)cc1	-	-	.	-
O=C(N/N=C1\CCCc2c1[nH]c1ccc(Cl)cc21)c1ccncc1	-	7.1µM	-	?
CCOc1ccccc1CNC(=O)CCCc1cn(C)c2ccccc12	-	?	-	-
CC(=O)N1CCCc2cc(S(=O)(=O)N3CCCC(C(=O)Nc4cccc(Cl)c4C)C3)ccc21 (stereo unspecified)	-	-	.	-
O=[N+]([O-])c1ccc(/C=N/Nc2ncccc2[N+](=O)[O-])s1	-	?	-	1.1µM
Cc1sc(NC(=O)C2c3ccccc3Oc3ccccc32)c(C(=O)OC(C)C)c1C	-	-	.	-
CCOc1ccccc1NC(=O)c1cn(C2CCCCC2)c(=O)c2c1c1ccccc1n2C	?	-	.	-
NC(=O)c1c(NC(=O)CS(=O)(=O)c2ccc(Cl)cc2)sc2c1CCCC2	-	-	.	-
O=C(Nc1ccccc1)N1N=C(c2cccs2)CC1c1cccs1 (stereo unspecified)	-	?	-	-
O=C(NNc1ccc(F)cc1)c1c(F)cccc1Cl	-	1.1µM	-	-
CC(Oc1ccc(Br)cc1)C(=O)Nc1ccc(S(=O)(=O)N(C)C2CCN(C)CC2)cc1 (stereo unspecified)	-	2.82µM	-	-
CC1CCCN(C(=O)CN2CCC(c3nc4ccc(Cl)cc4[nH]3)CC2)C1 (stereo unspecified)	-	?	-	-
O=C(NC(=S)Nc1ccccc1N1CCOCC1)c1cccc([N+](=O)[O-])c1	-	3.5µM	-	?
CC(C)(C)CC(C)(C)NCC(O)COc1ccc2c(c1)CCC2 (stereo unspecified)	-	10µM	-	?
CCCCCNCC(=O)Nc1cccc(C(=O)Nc2cccc(C(F)(F)F)c2)c1	-	6.3µM	-	?
CC(C)Cc1nc(SCC(=O)N2CCOCC2)c2c(=O)n(C)c(=O)n(C)c2n1	-	-	-	-
C[C@H]1C[C@@H]2[C@H]([C@@H](O)C[C@@]3(C)[C@H]2CC[C@]3(O)C(=O)COC(=O)CCC(=O)O)[C@@]2(C)C=CC(=O)C=C12	.	.	-	.
COc1ccc(S(=O)(=O)Cc2ccc(C(=O)N3CCN(c4cccc(C)c4C)CC3)o2)cc1	-	?	-	-
c1ccc(Nc2nc(N3CCCCC3)nc(N3CCCCC3)n2)cc1	-	10µM	-	-
CCc1nn2c(=O)cc(COC(=O)c3ccc(NC(=O)CCc4ccccc4)cc3)nc2s1	-	-	.	-
Cn1c2ccccc2c2cnn(CC(=O)NCCCN3CCCCC3)c(=O)c21	-	-	.	-
O=C(CN1C(=O)COc2ccc(S(=O)(=O)N3CCCCC3)cc21)NCc1ccc(Cl)cc1	-	10µM	-	-
SMILES	PTHR1 agonist	GLP-1R inv ag	GLP1R ag	GLP1R cytotox
Clc1ccc(CN2CCC(c3nc4ccc(Cl)cc4[nH]3)CC2)cc1	-	7.9µM	-	?
COc1ccc(CCC(C)NCCc2ccc(Cl)cc2Cl)cc1 (stereo unspecified)	-	10µM	-	?
CCOC(=O)C1=CN(Cc2cccc(F)c2)S(=O)(=O)NC1c1ccc2ccccc2c1 (stereo unspecified)	-	13µM	-	-
O=C(N/C(=C\c1ccc(Cl)cc1)C(=O)N1CCCCC1)c1ccco1	-	10µM	-	-
O=C(CSc1nc2c(c(=O)[nH]1)CN(Cc1ccc3c(c1)OCO3)CC2)Nc1ccc(F)cc1	-	-	.	-
CC(C)(C)c1cc(/C=C2\NC(=O)NC2=O)cc(C(C)(C)C)c1O	-	?	-	-
